# Assay results taken from PubChem BioAssay (NCATS).
# Records with an inconclusive call do not appear. Activity calls are given as the source filed them. Unless noted, calls come from the whole dose curve; as a rule, active = well fitted curve in the direction sought with a large enough effect; inconclusive = small, poorly fitted or top-dose-only effect, or another doubt; inactive = no such curve, though single readings can be large; an effect the other way counts as inactive or inconclusive.
# What was measured:
# [1] = target: Lysosomal acid glucosylceramidase (Homo sapiens) (UniProt P04062); experiment: Glucocerebrosidase-p2 (AID 348; in the data active = potency below about 10 µM; note: potency is the fitted concentration of half-maximal effect); settings: purified GBA, blue fluorogenic substrate, 40 min
# Chain of Lysosomal acid glucosylceramidase (Homo sapiens) (P04062 whole entry, looked up): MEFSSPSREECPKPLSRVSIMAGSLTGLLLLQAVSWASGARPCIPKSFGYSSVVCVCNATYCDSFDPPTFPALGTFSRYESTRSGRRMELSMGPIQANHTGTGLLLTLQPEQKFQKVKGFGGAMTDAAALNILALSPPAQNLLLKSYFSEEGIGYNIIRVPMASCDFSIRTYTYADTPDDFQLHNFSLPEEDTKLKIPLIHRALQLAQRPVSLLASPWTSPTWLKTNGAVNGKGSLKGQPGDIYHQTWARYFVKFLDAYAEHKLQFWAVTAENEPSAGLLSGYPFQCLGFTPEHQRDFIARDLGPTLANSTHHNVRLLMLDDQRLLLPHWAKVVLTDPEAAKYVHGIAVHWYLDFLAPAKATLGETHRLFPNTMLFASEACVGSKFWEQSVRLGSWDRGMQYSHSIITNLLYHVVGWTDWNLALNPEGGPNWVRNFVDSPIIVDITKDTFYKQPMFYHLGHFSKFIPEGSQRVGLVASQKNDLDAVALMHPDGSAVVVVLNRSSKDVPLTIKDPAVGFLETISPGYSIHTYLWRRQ
# Procedure, shortened: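 Compounds titrated from 0.6 nM upwards against 0.2 nM enzyme in pH 5.9 citric acid/KH2PO4, taurocholate, tween-20; blue fluorogenic substrate 80 uM, 40 min room temperature, stopped and read Ex 365/Em 440 for AC50.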
# [2] = AP1 Signaling Pathway (AID 357; active = well fitted curve in either direction with a large enough effect, not every such curve was filed as active;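 note: ME-180 reporter cells stimulated with EGF at its EC50 level; % is set by controls: 0 for no effect and ±100 for the full control effect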); settings: ME-180 AP-1-bla reporter, EGF-induced, beta-lactamase ratio, 5 h; at 7.69 µM (top of the series) unless noted
# Procedure, shortened: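 Modulation of EGF-driven AP-1 transcription was assessed with a beta-lactamase reporter in ME-180 cells. Compound and EC50 EGF were co-incubated 5 hours at 37 °C before 2.5-hour CCF4 loading at room temperature and dual-emission reading.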
# [3] = target: Cytochrome P450 1A2 (Homo sapiens) (UniProt P05177); experiment: p450-cyp1a2 (AID 410; calls by dose curve; note: potency is the fitted concentration of half-maximal effect); settings: recombinant CYP1A2, luciferin-ME demethylation, luminescence; series mostly up to 57 µM
# Chain of Cytochrome P450 1A2 (Homo sapiens) (P05177 whole entry, looked up): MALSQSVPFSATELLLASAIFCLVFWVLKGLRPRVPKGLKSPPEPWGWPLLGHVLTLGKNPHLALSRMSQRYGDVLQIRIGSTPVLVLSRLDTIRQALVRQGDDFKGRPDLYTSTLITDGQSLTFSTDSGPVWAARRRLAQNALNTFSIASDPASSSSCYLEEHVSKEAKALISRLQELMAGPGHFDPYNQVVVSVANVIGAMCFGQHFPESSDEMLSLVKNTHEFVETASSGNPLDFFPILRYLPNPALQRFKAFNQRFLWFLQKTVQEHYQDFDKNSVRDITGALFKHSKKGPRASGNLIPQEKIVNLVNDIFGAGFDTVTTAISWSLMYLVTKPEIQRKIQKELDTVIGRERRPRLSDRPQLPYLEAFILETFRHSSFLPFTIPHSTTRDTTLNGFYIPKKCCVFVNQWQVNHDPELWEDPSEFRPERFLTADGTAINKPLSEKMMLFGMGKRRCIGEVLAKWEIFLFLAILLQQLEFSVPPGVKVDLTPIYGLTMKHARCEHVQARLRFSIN
# Procedure, shortened: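 20nM CYP1A2 with 100uM Luciferin-ME (at Km) in 100mM KPO4; compound preincubated 10 min, NADPH regeneration added, 60 min at room temperature. Luciferin quantified by luminescence after detection reagent; normalized to 57 uM furafylline.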
# [4] = NFAT Signaling Pathway (AID 444; active = well fitted curve in either direction with a large enough effect, not every such curve was filed as active;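 note: carbachol stimulus at about its EC50 of 1 µM final; % is set by controls: 0 for no effect and ±100 for the full control effect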); settings: Jurkat NFAT-bla M1, carbachol, beta-lactamase ratio, 5 h; at 7.69 µM (top of the series) unless noted
# Procedure, shortened: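 Jurkat cells carrying an NFAT-driven β-lactamase reporter and co-transfected muscarinic M1 receptor were treated with compound plus carbachol (1 uM final, an EC50 level) for 5 h at 37 °C. CCF4 loading followed for 1 h at RT; 460/530 nm ratio gave %activity.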
# [5] = Stat Signaling Pathway (AID 446; active = well fitted curve in either direction with a large enough effect, not every such curve was filed as active;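 note: ME-180 cervical cancer cells given 40 pM IL-6 alongside compound; SIE-controlled beta-lactamase reporter measured as 460/530 nm FRET emission ratio; % is set by controls: 0 for no effect and ±100 for the full control effect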); settings: ME-180 SIE beta-lactamase reporter, IL-6 stimulated, 5 h; at 7.69 µM (top of the series) unless noted
# Procedure, shortened: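 Reporter line: ME-180 cervical carcinoma, SIE-beta-lactamase. Treatment: compound with 40 pM IL-6, 5 hrs, 37 C, in low-serum OPTI-MEM with 10 mM HEPES pH 7.3. Detection: 460/530 nm fluorescence.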
# [6] = target: Glucocorticoid receptor (Homo sapiens) (UniProt P04150); experiment: GR-GFP Redistribution (AID 450;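 active = compounds whose dose series gives a full or clear partial fitted curve of increased nuclear translocation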; note: potency is the fitted concentration of half-maximal effect); settings: U2OS GR-GFP nuclear translocation, laser cytometry, 2 h
# Chain of Glucocorticoid receptor (Homo sapiens) (P04150 whole entry, looked up, the tested form may be a part): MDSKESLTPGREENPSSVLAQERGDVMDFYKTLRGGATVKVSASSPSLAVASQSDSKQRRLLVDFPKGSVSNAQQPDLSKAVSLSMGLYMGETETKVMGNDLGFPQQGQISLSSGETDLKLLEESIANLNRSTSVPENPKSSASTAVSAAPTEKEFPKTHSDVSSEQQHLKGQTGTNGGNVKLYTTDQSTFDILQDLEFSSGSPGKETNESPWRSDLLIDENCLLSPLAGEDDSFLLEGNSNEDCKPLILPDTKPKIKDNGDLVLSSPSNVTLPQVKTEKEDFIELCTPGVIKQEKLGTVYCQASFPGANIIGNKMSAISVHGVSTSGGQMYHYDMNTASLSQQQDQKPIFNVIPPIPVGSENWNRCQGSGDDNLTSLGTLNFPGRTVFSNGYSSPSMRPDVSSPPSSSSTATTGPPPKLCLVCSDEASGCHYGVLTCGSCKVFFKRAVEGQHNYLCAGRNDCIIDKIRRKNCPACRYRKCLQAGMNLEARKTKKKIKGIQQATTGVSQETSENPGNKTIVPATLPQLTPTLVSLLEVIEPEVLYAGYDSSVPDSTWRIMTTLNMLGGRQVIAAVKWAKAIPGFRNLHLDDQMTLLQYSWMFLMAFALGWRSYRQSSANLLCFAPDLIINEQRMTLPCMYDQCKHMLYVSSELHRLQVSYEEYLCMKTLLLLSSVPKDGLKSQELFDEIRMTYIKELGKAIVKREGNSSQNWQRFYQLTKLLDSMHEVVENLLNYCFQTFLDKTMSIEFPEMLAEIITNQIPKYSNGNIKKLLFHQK
# [7] = target: Glucocorticoid receptor (Homo sapiens) (UniProt P04150); experiment: GR-EFC Redistribution (AID 451; calls by dose curve; note: potency is the fitted concentration of half-maximal effect); settings: CHO-K1 GR-EFC translocation, beta-gal luminescence, 2 h
# Procedure, shortened: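 CHO-K1 cells stably expressing nuclear-localized β-gal enzyme acceptor and GR fused C-terminally to the enzyme donor fragment; ligand-driven nuclear translocation restores β-gal by complementation. Compounds titrated up to 46 uM final, 2 h at 37 °C; luminescence read.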
# [8] = target: Mitogen-activated protein kinase 10 (Mus musculus) (UniProt Q61831); experiment: JNK3 AlphaScreen Assay (AID 530; active = well fitted curve in either direction with a large enough effect, not every such curve was filed as active;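 note: kinase came from lysate of stimulated human HepG2 cells; signal reports phosphorylation of biotinylated GST-cJun 1-79 at Ser73 with 10 µM ATP; % is set by controls: 0 for no effect and ±100 for the full control effect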); settings: JNK3 lysate, c-Jun phosphorylation; series mostly up to 57.1 µM
# Procedure, shortened: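 Inhibitors reduce antibody binding to phosphorylated biotin-cJun, lowering AlphaScreen luminescence. Lysates from HepG2 cells pre-activated by IL-1beta plus TNF-alpha supplied JNK3; compounds were titrated.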
# [9] = target: 3',5'-cyclic-AMP phosphodiesterase 4B (Homo sapiens) (UniProt Q07343); experiment: qHTS Assay for Inhibitors of PDE-IV (AID 607; active = well fitted activation curve with a large enough effect in the main read-out, with a control signal flat, not every such curve was filed as active; note: % of control where 0% means no effect); settings: HEK293 ACTOne CNG channel cells, membrane potential fluorescence; series mostly up to 22.9 µM
# Chain of 3',5'-cyclic-AMP phosphodiesterase 4B (Homo sapiens) (Q07343 whole entry, looked up): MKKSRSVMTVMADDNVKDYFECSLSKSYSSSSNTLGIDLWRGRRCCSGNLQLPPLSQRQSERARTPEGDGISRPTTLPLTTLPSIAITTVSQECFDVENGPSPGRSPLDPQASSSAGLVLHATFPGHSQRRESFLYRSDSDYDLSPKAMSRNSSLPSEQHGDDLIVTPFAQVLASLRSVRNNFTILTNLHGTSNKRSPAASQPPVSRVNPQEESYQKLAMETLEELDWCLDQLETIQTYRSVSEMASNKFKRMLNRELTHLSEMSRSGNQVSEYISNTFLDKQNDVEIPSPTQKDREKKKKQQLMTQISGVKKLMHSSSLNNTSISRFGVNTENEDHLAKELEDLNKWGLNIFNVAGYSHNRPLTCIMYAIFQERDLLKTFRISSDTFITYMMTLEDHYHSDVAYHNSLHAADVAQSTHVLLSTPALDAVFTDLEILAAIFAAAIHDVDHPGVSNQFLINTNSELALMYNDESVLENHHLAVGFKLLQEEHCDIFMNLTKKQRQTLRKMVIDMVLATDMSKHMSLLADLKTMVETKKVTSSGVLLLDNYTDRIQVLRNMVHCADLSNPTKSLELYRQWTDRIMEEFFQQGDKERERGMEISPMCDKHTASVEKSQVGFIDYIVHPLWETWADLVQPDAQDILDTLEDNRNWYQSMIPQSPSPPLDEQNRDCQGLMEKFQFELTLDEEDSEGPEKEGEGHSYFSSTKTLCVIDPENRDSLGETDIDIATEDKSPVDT
# Procedure, shortened: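 Cell-based read-out of cAMP via a modified cyclic nucleotide-gated channel and membrane potential dye (535/590 nm) in HEK293 cells expressing PDE4 endogenously. Compounds tested up to 22.9 uM final; 100 uM RO 20-1724 reference.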
# [10] = target: Cytochrome P450 3A4 (Homo sapiens) (UniProt P08684); experiment: qHTS Assay for Inhibitors and Substrates of Cytochrome P450 3A4 (AID 884); settings: recombinant CYP3A4, Luciferin-PPXE luminescence; series mostly up to 57.1 µM; note: potency is the fitted concentration of half-maximal effect; nearly all actives have a fitted effect of over 50% in size
# Chain of Cytochrome P450 3A4 (Homo sapiens) (P08684 whole entry, looked up): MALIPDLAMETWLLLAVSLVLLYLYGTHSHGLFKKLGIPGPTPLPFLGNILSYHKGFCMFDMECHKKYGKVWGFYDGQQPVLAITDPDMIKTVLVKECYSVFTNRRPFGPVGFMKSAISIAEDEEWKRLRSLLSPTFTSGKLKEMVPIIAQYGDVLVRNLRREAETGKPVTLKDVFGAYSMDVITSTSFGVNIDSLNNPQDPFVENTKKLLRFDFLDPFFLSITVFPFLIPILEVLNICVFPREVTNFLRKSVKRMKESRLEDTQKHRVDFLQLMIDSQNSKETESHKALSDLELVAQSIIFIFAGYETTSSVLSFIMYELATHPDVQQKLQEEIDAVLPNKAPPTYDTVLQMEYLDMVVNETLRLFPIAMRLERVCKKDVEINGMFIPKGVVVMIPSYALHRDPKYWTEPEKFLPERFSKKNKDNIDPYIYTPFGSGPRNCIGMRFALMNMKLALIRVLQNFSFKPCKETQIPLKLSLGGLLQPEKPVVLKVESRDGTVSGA
# Procedure, shortened: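 20 nM human CYP3A4 with 25 uM Luciferin-PPXE (at KM) in 200 mM KPO4, preincubated 10 min with compound; NADPH regeneration started a 60 min RT reaction. Luciferin detected by luminescence, normalized to 57 uM ketoconazole as full inhibition.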
# [11] = target: Cytochrome P450 3A4 (Homo sapiens) (UniProt P08684); experiment: qHTS Assay for Activators of Cytochrome P450 3A4 (AID 885); settings: recombinant CYP3A4, Luciferin-PPXE luminescence, 60 min; series mostly up to 57.1 µM; note: nearly all actives have a fitted effect of over 65% in size
# Procedure, shortened: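 Signal was normalized against complete inhibition by 57 uM ketoconazole. The reaction used 20nM CYP3A4 with 25uM Luciferin-PPXE, 10-min compound preincubation and a 60-min NADPH-supported step at RT.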
# [12] = target: Cytochrome P450 2C19 (Homo sapiens) (UniProt P33261); experiment: qHTS Assay for Inhibitors and Substrates of Cytochrome P450 2C19 (AID 899); settings: recombinant CYP2C19, luciferin-H EGE luminescence; series mostly up to 57.1 µM; note: potency is the fitted concentration of half-maximal effect; nearly all actives have a fitted effect of over 60% in size
# Chain of Cytochrome P450 2C19 (Homo sapiens) (P33261 whole entry, looked up): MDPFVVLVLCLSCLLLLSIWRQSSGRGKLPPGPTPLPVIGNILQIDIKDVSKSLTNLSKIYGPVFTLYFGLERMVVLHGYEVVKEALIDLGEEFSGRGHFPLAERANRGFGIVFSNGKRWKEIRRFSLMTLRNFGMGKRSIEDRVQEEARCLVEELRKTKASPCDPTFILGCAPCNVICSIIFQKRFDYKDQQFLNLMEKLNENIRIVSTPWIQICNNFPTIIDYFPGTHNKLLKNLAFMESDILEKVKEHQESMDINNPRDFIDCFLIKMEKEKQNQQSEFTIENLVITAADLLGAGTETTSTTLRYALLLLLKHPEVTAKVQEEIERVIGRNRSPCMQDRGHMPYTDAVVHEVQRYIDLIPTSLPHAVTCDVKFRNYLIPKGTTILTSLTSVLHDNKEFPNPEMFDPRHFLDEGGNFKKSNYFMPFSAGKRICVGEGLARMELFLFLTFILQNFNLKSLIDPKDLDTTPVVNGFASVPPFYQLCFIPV
# Procedure, shortened: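 Human CYP2C19 (5nM) with Luciferin-H EGE at 10uM (its KM) in 50mM KPO4 was preincubated with compound for 10 min at 37C. NADPH regeneration started a 60 min 37C reaction. Luciferin was read by luminescence, normalized to 57uM ketoconazole.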
# [13] = Confirmation and Secondary Assay for Modulators of Hemoglobin Beta Chain Splicing at IVS2 654 locus (AID 910); settings: HeLa EGFP-654 splicing reporter, GFP fluorescence, 48 h; series mostly up to 38.3 µM;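 note: per-well total GFP intensity by laser scanning cytometry after 2-day treatment; % of control where 0% means no effect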
# Procedure, shortened: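 HeLa cells stably carrying EGFP interrupted by mutant beta-globin IVS2-654 intron (CMV-driven) were treated with compound for 2 days at 37C; corrected splicing was scored as total peak GFP intensity per well (488 nm excitation, 500-520 nm emission).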
# [14] = qHTS Assay for Lipid Storage Modulators (AID 1519; calls by dose curve); settings: Drosophila S3 cells, BODIPY lipid droplet/cell ratio, laser cytometry, cells loaded with oleic acid; for activity change, negative = inhibition: at 57.5 µM (top of the series)
# Procedure, shortened: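 Cells seeded at 5,000 per well were treated with compounds over a concentration series and loaded with oleic acid (400 uM, as added). Lipid droplet fluorescence (488 nm excitation, 500-530 nm channel) was read by laser-scanning cytometry and normalized to 20 uM Triacsin C.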
# [15] = target: Ubiquitin carboxyl-terminal hydrolase 1 (Homo sapiens) (UniProt O94782); experiment: Inhibitors of USP1/UAF1: Pilot qHTS (AID 504865); settings: purified USP1/UAF1, Ub-rhodamine cleavage fluorescence; series mostly up to 54.9 µM; note: nearly all actives have a fitted effect of over 35% in size; note: potency is the fitted concentration of half-maximal effect
# Chain of Ubiquitin carboxyl-terminal hydrolase 1 (Homo sapiens) (O94782 whole entry, looked up): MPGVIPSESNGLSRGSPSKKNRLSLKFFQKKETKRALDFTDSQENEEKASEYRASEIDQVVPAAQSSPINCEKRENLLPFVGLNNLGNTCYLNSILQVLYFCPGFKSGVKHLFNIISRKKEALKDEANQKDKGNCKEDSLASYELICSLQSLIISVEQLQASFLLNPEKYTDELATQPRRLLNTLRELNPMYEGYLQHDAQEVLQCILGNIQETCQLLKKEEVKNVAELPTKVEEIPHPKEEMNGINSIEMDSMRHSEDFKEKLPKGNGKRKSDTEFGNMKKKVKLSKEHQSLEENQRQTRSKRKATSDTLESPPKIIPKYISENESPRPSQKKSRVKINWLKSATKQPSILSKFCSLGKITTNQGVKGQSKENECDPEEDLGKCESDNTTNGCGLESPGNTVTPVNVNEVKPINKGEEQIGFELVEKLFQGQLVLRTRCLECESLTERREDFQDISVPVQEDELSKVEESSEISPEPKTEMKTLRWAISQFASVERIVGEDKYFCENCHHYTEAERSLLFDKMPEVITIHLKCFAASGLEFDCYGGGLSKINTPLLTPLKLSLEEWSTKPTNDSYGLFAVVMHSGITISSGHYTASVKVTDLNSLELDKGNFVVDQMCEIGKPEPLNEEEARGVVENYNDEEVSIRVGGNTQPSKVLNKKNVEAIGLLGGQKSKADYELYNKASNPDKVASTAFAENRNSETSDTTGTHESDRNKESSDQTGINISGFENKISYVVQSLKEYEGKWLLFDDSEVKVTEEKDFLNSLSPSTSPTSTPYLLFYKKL
# Procedure, shortened: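 USP1/UAF1 complex at 1 nM preincubated 15 min at room temperature with compound, then Ub-Rho substrate added at 150 nM final. Fluorescence (480/540 nm) read kinetically in 50 mM HEPES pH 7.8, 0.5 mM EDTA, 1 mM TCEP, 0.1 mg/ml BSA, 0.01% Tween-20.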
# [16] = Primary qHTS for small molecule stabilizers of the endoplasmic reticulum resident proteome: Secreted ER Calcium Modulated Protein (SERCaMP) assay (AID 1508630); settings: SH-SY5Y GLuc-SERCaMP (Gaussia luciferase released on ER calcium loss) secretion, thapsigargin, luminescence; series mostly up to 38.4 µM; note: % is set by controls: 0 for no effect and ±100 for the full control effect
# Procedure, shortened: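 GLuc-SERCaMP-expressing SH-SY5Y cells, pretreated 16 h with compound, are challenged with thapsigargin to empty ER calcium stores; after 4 h, coelenterazine is added directly to the medium and luminescence is imaged.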
# [17] = target: Cytochrome P450 2C9 (Homo sapiens) (UniProt P11712); experiment: qHTS Assay for Inhibitors and Substrates of Cytochrome P450 2C9 (AID 883); settings: recombinant CYP2C9, luciferin-H luminescence, 60 min; series mostly up to 57.1 µM; note: % is set by controls: 0 for no effect and ±100 for the full control effect; nearly all actives have a fitted effect of over 60% in size
# Chain of Cytochrome P450 2C9 (Homo sapiens) (P11712 whole entry, looked up): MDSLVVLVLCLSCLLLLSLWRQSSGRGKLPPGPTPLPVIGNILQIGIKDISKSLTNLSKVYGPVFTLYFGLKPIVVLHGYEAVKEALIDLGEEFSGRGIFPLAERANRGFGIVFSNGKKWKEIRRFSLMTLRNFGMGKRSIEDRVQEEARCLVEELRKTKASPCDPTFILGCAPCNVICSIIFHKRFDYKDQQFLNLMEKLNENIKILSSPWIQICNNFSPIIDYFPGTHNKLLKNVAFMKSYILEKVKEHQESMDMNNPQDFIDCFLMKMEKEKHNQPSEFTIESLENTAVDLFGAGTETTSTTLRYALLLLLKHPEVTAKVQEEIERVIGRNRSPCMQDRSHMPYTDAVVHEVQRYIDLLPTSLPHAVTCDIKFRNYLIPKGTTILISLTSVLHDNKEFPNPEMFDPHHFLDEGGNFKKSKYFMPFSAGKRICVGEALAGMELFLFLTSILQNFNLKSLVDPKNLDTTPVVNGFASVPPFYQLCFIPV
# Procedure, shortened: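 Human CYP2C9 (10nM) hydroxylated Luciferin-H (100uM, at its KM) to luciferin in 25mM KPO4. Compound was preincubated 10 min at 37C, then NADPH regeneration started a 60 min reaction at 37C. Luminescence was read after detection reagent, normalized to 57uM sulphaphenazole.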
# [18] = Confirmation and Secondary Assay for Modulators of Hemoglobin Beta Chain Splicing at IVS2 705 locus (AID 930); settings: HeLa EGFP-705 splicing reporter, GFP fluorescence, 48 h; series mostly up to 38.3 µM;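 note: HeLa cells stably expressing the EGFP-705 splicing reporter; GFP fluorescence per well restored by corrected splicing of the IVS2-705 intron in EGFP; % of control where 0% means no effect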
# Procedure, shortened: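 Fluorescence gain (488 nm laser, 500-520 nm PMT) reflects restored correct splicing of a mutant IVS2-705 intron inside EGFP in stably transfected HeLa cells after 2-day compound treatment.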
# [19] = target: Dual specificity protein kinase CLK4 (Homo sapiens) (UniProt Q9HAZ1); experiment: qHTS Assay for Inhibitors of CDC-like Kinase 4 (ADP-FP Assay) (AID 1795); settings: Transcreener ADP fluorescence polarization; series mostly up to 50 µM;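 note: recombinant human CLK4 phosphorylating RS repeat peptide at 1 µM ATP; % is set by controls: 0 for no effect and ±100 for the full control effect; nearly all actives have a fitted effect of over 60% in size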
# Procedure, shortened: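 Recombinant Clk4 (6.25 nM) phosphorylated 100 uM RS repeat peptide with 1 uM ATP in 25 mM Tris pH 7.5, 10 mM MgCl2, 0.5 mM EGTA, 2.5 mM DTT, 0.01% Triton X-100 for 1 h. ADP was detected by Transcreener ADP2 competitive fluorescence polarization after 30 min at room temperature.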
# [20] = measured here: cell count channel max response
# [21] = measured here: lipid channel max response
smiles,measurement,setting,value
c1cncc(CNc2ncncc2-c2ccc3c(c2)OCO3)c1,Potency,[1],> 11.4 µM (inactive)
same,"activity change, negative = inhibition",[2],-3.33% (inactive)
same,Potency,[3],0.398 µM (active)
same,"activity change, negative = inhibition",[4],6.22% (inactive)
same,"activity, negative = inhibition",[5],0.562% (inactive)
same,Potency,[6],> 46 µM (inactive)
same,Potency,[7],> 46 µM (inactive)
same,outcome,[8],inactive
same,Potency,[9],inactive
same,Potency,[10],0.398 µM (active)
same,Potency,[11],inactive
same,Potency,[12],0.199 µM (active)
same,outcome,[13],inactive
same,"activity change, negative = inhibition",[14],8.63% (inactive)
same,max response,[14]; [20],10.5%
same,max response,[14]; [21],22.7%
same,Potency,[15],inactive
same,Potency,[16],inactive
CN(C)Cc1ccccc1-c1cc(NC2CC2)ncn1,Potency,[1],> 11.4 µM (inactive)
same,"activity change, negative = inhibition",[2],-5.78% (inactive)
same,Potency,[3],12.6 µM (active)
same,"activity change, negative = inhibition",[4],-10% (inactive)
same,"activity, negative = inhibition",[5],12.3% (inactive)
same,Potency,[6],> 46 µM (inactive)
same,Potency,[7],> 46 µM (inactive)
same,outcome,[8],inactive
same,Potency,[9],inactive
same,"activity change, negative = inhibition",[17],5.15% [at 2.29 µM] (inactive)
same,Potency,[11],inactive
same,outcome,[13],inactive
same,outcome,[18],inactive
same,"activity change, negative = inhibition",[14],8.29% (inactive)
same,max response,[14]; [20],13%
same,max response,[14]; [21],22.4%
same,Potency,[15],inactive
same,Potency,[16],inactive
COc1ccccc1-c1cc(NCc2ccccc2)ncn1,Potency,[1],> 11.4 µM (inactive)
same,"activity change, negative = inhibition",[2],3.71% (inactive)
same,"activity change, negative = inhibition",[4],-5.25% (inactive)
same,"activity, negative = inhibition",[5],2.32% (inactive)
same,Potency,[6],> 46 µM (inactive)
same,Potency,[7],> 46 µM (inactive)
same,outcome,[8],inactive
same,"activity change, negative = inhibition",[17],35.7% [at 2.29 µM] (inactive)
same,"activity change, negative = inhibition",[14],2.28% (inactive)
same,max response,[14]; [20],10.9%
same,max response,[14]; [21],10.5%
same,Potency,[19],inactive
same,Potency,[15],22.4 µM (active)
same,Potency,[16],inactive
CN(C)c1ccnc(-c2cccc(NS(C)(=O)=O)c2)n1,Potency,[1],> 11.4 µM (inactive)
same,"activity change, negative = inhibition",[2],-6.35% (inactive)
same,Potency,[3],1.58 µM (active)
same,"activity change, negative = inhibition",[4],0.933% (inactive)
same,"activity, negative = inhibition",[5],3.11% (inactive)
same,Potency,[6],> 46 µM (inactive)
same,Potency,[7],> 46 µM (inactive)
same,outcome,[8],inactive
same,Potency,[9],inactive
same,"activity change, negative = inhibition",[17],2.49% [at 2.29 µM] (inactive)
same,Potency,[11],inactive
same,outcome,[13],inactive
same,"activity change, negative = inhibition",[14],11.6% (inactive)
same,max response,[14]; [20],7.48%
same,max response,[14]; [21],20%
same,Potency,[15],inactive
same,Potency,[16],inactive
Cc1noc(C)c1-c1cc(NC2CC2)ncn1,Potency,[1],> 11.4 µM (inactive)
same,"activity change, negative = inhibition",[2],-3.03% (inactive)
same,Potency,[3],0.316 µM (active)
same,"activity change, negative = inhibition",[4],3.57% (inactive)
same,"activity, negative = inhibition",[5],5.59% (inactive)
same,Potency,[6],> 46 µM (inactive)
same,Potency,[7],> 46 µM (inactive)
same,outcome,[8],inactive
same,Potency,[9],inactive
same,Potency,[11],inactive
same,outcome,[13],inactive
same,outcome,[18],inactive
same,"activity change, negative = inhibition",[14],11% (inactive)
same,max response,[14]; [20],17%
same,max response,[14]; [21],27.1%
same,Potency,[15],inactive
same,Potency,[16],inactive
